ChEMBL document CHEMBL4513216, “Probing the Open Global Health Chemical Diversity Library for Multistage-Active Starting Points for Next-Generation Antimalarials” (ACS Infect Dis, 2020)
The campaign covered roughly 69,000 compounds. About 8,600 (12%) showed an effect of 50% or more. The sample holds strong results, similar compounds and a random draw of the others, so the mix is not that of the screen.

The compounds below were run on Plasmodium berghei (assay: Screen against P. berghei liver stage (PbLuc), transformed with Luciferase, at 10uM). Settings: tested at 10 uM.
Format: functional, HepG2

SMILES | INHIBITION [%]
CC(C)OC(=O)CNC(=O)Nc1ccc(-c2nc(C(C)C)no2)cc1 | -17.8
COc1ccc(OCC2CCCN(Cc3ccncc3)C2)cc1 (stereo not drawn) | 46.3
O=C(NC1CCN(CC2CCCC2)C1)N1CCC(OCC2CC2)CC1 (stereo not drawn) | 39.7
CC(=O)N1[C@H](CN(C)C)C[C@@H]2CN(C(=O)c3ccno3)CC[C@@H]21 | 17.4
Cc1ccc(CNc2cc(C(=O)N3CCOCC3)nc(C)n2)cc1 | -3.72
CN(C)C(=O)CN1CCC2(CCCN(Cc3cccn3C)C2)C1=O (stereo not drawn) | -10.2
CC(=O)N1CCN(C(=O)NC(C)C)CC2(CNC(=O)C2)C1 (stereo not drawn) | -2.17
Cc1ncccc1CNCC1CCCN1c1cccnn1 (stereo not drawn) | 7.67
Cc1cccc(N2CCC3(CCN(Cc4ccccn4)CC3)CC2)n1 | 15.3
COCCNC(=O)C[C@@H]1COC[C@H]2CN(C(=O)COC)C[C@@H]12 | 13.1
CCOC(=O)N1CCN(CC(=O)Nc2ccc(F)cc2Cl)CC1 | 25.6
O=C(c1c2c(N3CCCC3)ncnc2n2ccccc12)N1CCCC1 | 47.4
COCCNC(=O)C[C@@H]1COC[C@H]2CN(C(=O)C3CCOCC3)C[C@@H]12 | 69.3
O=C([C@@H]1COC[C@H]2CN(C3CCCC3)C[C@H]21)N1CCC(F)CC1 | 50.3
Cc1ccc(N2C[C@H](C(=O)NCC3CC3)[C@@H]3CCO[C@@H]3C2)nn1 | 42.7
CCOCCC(=O)Nc1ccnn1-c1ccc(Cl)cc1 | 12.9
COc1ccc(-n2nnnc2C(C)(C)Nc2ccc(C)cc2C)cc1 | 77.7
COCCN(Cc1sccc1C)C(=O)COc1cccnc1 | -32.6
Nc1cncc(C(=O)N2Cc3ccccc3OC3(CCOCC3)C2)c1 | 22
CCOCCCNc1ncc(-c2cccc(F)c2)c(-c2nccn2C)n1 | 8.12
O=C1Nc2ccccc2NC12CCN(Cc1nnc(C3CC3)o1)CC2 | 56.1
CN1CC[C@]2(CN(S(C)(=O)=O)C[C@H]2c2ccccc2)C1=O | 48.4
CC(C)CN1CCc2[nH]cnc2C12CCN(C(=O)c1ccc[nH]1)CC2 | 33.4

SMILES | INHIBITION [%]
Cc1noc([C@H]2C[C@H]3OCC[C@H]3N(Cc3ccc(F)cc3)C2)n1 | 35.7
Cc1cc(F)cc(S(=O)(=O)NCCCN2CCC(O)CC2)c1 | 25.1
Cc1nc(-c2ccccc2)cc(C2CCNCC2)n1 | -25.3
CC(C)(NCCCOc1ccc(C#N)cc1)c1nccs1 | 53.8
c1cnc(N2CCO[C@@H]3CN(Cc4ccoc4)C[C@@H]3C2)nc1 | 33.5
O=C(NCCc1nnc2n1CCCCC2)N1CCC2(CCCC2)CC1 | -56.9
CN1CCN(C[C@@H]2CN(Cc3c(Cl)cncc3Cl)C[C@@H]2CO)CC1 | -56.2
CN(C)CC1CN(Cc2coc(-c3ccc(Cl)cc3)n2)CCO1 (stereo not drawn) | 72.9
Cn1cc(CN2CCC3(CC2)COC(COc2ccccn2)C3)cn1 (stereo not drawn) | 30.3
CN(C)CCCC(=O)NC1CC(C)(C)Cc2nc(C(C)(C)C)ncc21 (stereo not drawn) | 22
Cc1nn(CCNS(=O)(=O)c2ccccc2)c(C)c1Cl | 48.3
Cc1cnn(C2CCCN(C(=O)CCc3nccs3)C2)c1 (stereo not drawn) | 63.9
O=C(c1ccncc1)N1CCC2(CC1)C(=O)Nc1ccccc12 | -16.9
Cc1nnsc1CN1C[C@@H]2CC[C@H]1CN(Cc1ccccc1)C2 | 46.4
CC(OCC1CC1)C(=O)N1CCCN(Cc2nccn2C)CC1 (stereo not drawn) | 9.32
O=S(=O)(N1CCCCCC1)N1CCCN(CC2CCCO2)CC1 (stereo not drawn) | 9.57
Cc1ccc2c(c1)CN(C(=O)c1cnc(C)cn1)C(CN(C)C)CO2 (stereo not drawn) | 66.5
Cc1noc(C)c1CN1CC[C@@H](OCC2CC2)[C@@H](Cc2ccccc2)C1 | 73.4
CN(CCN1CCOC1=O)CC(=O)Nc1ccc(Cl)c(Cl)c1 | 37.8
Cc1nc(CN(C)C2CCN(CCc3cnn(C)c3)C2)no1 (stereo not drawn) | 11.2
CN(C)S(=O)(=O)N1CCN(C(=O)c2cc(-c3ccc(Br)s3)n[nH]2)CC1 | 11.2
Cc1ccc(-c2nc(CCNC(=O)NCC(C)(C)C(N)=O)co2)cc1 | 27.6
Cn1nc(C2CCN(CC(=O)NC3CC3)CC2)n(-c2ccccc2)c1=O | -21.3

SMILES | INHIBITION [%]
Cc1noc2ncc(S(=O)(=O)N3CCCC(C)(C)CC3)cc12 | 36.1
O=C([C@H]1COC[C@H]2CN(CC3CCC3)C[C@H]21)N1CCOCC1 | 24.6
Cc1nnc(SCC(=O)c2cc3c(cc2Cl)NC(=O)C3)s1 | 48.7
CC(C)Nc1nc(O)cc(C2CC(=O)N(Cc3ccccc3)C2)n1 (stereo not drawn) | 18.3
CC(C)c1nc(C(=O)N2CCc3ccccc3C2C(=O)O)cs1 (stereo not drawn) | 6.61
CCn1cc(CNCCNc2ncc(Cl)cc2Cl)cn1 | 15.7
CC(C)N1CCC2(CCCN(c3nccc(C(F)(F)F)n3)C2)CC1 | -12.2
O=C(O)[C@]12CCCN(Cc3ccncc3)C[C@H]1CN(c1ncccn1)C2 | -20.1
CCN1CC(C(=O)N2CCc3cc(C(N)=O)n(C)c3C2)CCC1=O (stereo not drawn) | 54.5
COc1ccc2c(c1)CN(C)C(=O)CCN2CC(O)C(F)(F)F (stereo not drawn) | -8.04
CC(C)[C@H]1CN(CCCO)C[C@@H]1NC(=O)CCC(F)(F)F | 20.2
COCCCN1Cc2cccc(NC(=O)c3ccccc3C)c2C1 | 40.6
CC1CN(c2cc(CNCc3cccc4c3OCCO4)ccn2)CCO1 (stereo not drawn) | -26.2
c1ccc2oc(CN3CCOC(Cn4cccn4)C3)nc2c1 (stereo not drawn) | -51.5
Cc1ccc(C2CSCCN2C(=O)c2ccnc(N(C)C)c2)o1 (stereo not drawn) | 12.3
CC1CCN(S(=O)(=O)N2CCCN(CC3CCCO3)CC2)CC1 (stereo not drawn) | 38
O=C(c1ccccn1)N(CCO)Cc1cc(Br)ccc1F | -0.759
COCCCNC(=O)C(C)(C)N(C)C1CCCC1 | 72.1
CCOCCN1CCC(C(=O)c2cc(F)ccc2F)CC1 | 60.5
c1cnc(NCc2nnn3c2CN(Cc2ccco2)CCC3)nc1 | -11.6
Cc1cc(-c2cnc(N3CCCC(C)C3)nc2-c2cccnc2C)on1 (stereo not drawn) | 64.3
Cc1cc(C(=O)NC2CCN(c3ncccc3C#N)CC2)no1 | 5.23
